# Reference: the supplement of paper PMC8728848
# The entries come from a sample that favours the strongest signals as a whole.
# B1: Epa15 (Candida glabrata) (protein)
# chain: MGSSHHHHHHSSGLVPRGSHMASDPTTFPLGCSPEFTKTKKGLSMELYRYDYLPPGSYPCWDSAYLNPSYPRTGYKAKKLIATVDGVSGDINFKFNPKFGCKAIPDYLPSNFNYHEPITITNFTMILYGYFMPKTTAFHTFYVTADDLLFMNFGAGNAFDCCRREETADKFGNYAAYSVWGKKSLKNELTVYLHTGVYYPIRLFYNNRDYIAQLDIRFKTEHSNAIITNFTDYFYSVDDSSLGCPGLI
# Key:
# Test in all cases: glycan array binding signal (z-score within array); higher = stronger binding
# Conditions in all cases: glycan notation: IUPAC condensed, linker removed
# [1] = target: Fuc(a1-2)Gal(b1-3)[Fuc(a1-4)]GlcNAc
# Outline: (§1)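 The binding signal is a Z-score computed within each array. Data were drawn from 3228 arrays in the Consortium for Functional Glycomics database, restricted to those with a known protein sequence. Scores were averaged over arrays of the same protein sequence at different concentrations or buffers, and over linkers, and negative values can be taken as non-binding.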
# [2] = target: Fuc(a1-2)Gal(b1-4)[Fuc(a1-3)]GlcNAc
# Outline: as §1
# [3] = target: Fuc(a1-2)Gal(b1-4)[Fuc(a1-3)]GlcNAc(b1-3)Gal(b1-4)[Fuc(a1-3)]GlcNAc(b1-3)Gal(b1-4)[Fuc(a1-3)]GlcNAc
# Outline: as §1
# [4] = target: Fuc(a1-2)Gal(b1-4)[Fuc(a1-3)]GlcNAc(b1-3)[Neu5Ac(a2-6)Gal(b1-4)GlcNAc(b1-6)]Gal(b1-4)Glc
# Outline: as §1
# [5] = target: Fuc(a1-2)[Gal(a1-3)]Gal(b1-3)GalNAc
# Outline: as §1
# [6] = target: Fuc(a1-3)[Gal(b1-4)]GlcNAc(b1-2)Man(a1-3)[Fuc(a1-3)[Gal(b1-4)]GlcNAc(b1-2)Man(a1-6)]Man(b1-4)GlcNAc(b1-4)GlcNAc
# Outline: as §1
# [7] = target: Gal(a1-3)Gal(b1-3)GlcNAc(b1-2)Man
# Outline: as §1
# [8] = target: Gal(a1-3)Gal(b1-3)[Fuc(a1-4)]GlcNAc(b1-2)Man(a1-3)[Gal(a1-3)Gal(b1-3)[Fuc(a1-4)]GlcNAc(b1-2)Man(a1-6)]Man(b1-4)GlcNAc(b1-4)GlcNAc
# Outline: as §1
# Gal(b1-3)Gal(b1-4)GlcNAc = target: Gal(b1-3)Gal(b1-4)GlcNAc
# Outline: as §1
# [9] = target: Gal(b1-3)GalNAc(b1-4)Gal(b1-4)Glc
# Outline: as §1
# Gal(b1-3)GlcNAc(b1-2)Man = target: Gal(b1-3)GlcNAc(b1-2)Man
# Outline: as §1
# [10] = target: Gal(b1-3)[Neu5Ac(a2-6)]GlcNAc
# Outline: as §1
# [11] = target: Gal(b1-3)[Neu5Ac(a2-6)]GlcNAc(a1-4)Gal(b1-4)Glc
# Outline: as §1
# [12] = target: Gal(b1-4)GlcNAc(b1-2)[Gal(b1-4)GlcNAc(b1-6)]Man(a1-6)[GlcNAc(b1-4)][Gal(b1-4)GlcNAc(b1-2)Man(a1-3)]Man(b1-4)GlcNAc(b1-4)GlcNAc
# Outline: as §1
# [13] = target: Gal(b1-4)GlcNAc(b1-3)Gal(b1-4)GlcNAc(b1-2)[Gal(b1-4)GlcNAc(b1-3)Gal(b1-4)GlcNAc(b1-6)]Man(a1-6)[Gal(b1-4)GlcNAc(b1-3)Gal(b1-4)GlcNAc(b1-2)Man(a1-3)]Man(b1-4)GlcNAc(b1-4)GlcNAc
# Outline: as §1
# [14] = target: Gal(b1-4)GlcNAc(b1-3)[Gal(b1-4)GlcNAc(b1-6)]GalNAc
# Outline: as §1
# [15] = target: Gal(b1-4)GlcNAc(b1-6)[Gal(b1-3)]GlcNAc
# Outline: as §1
# Gal3S(b1-4)Glc = target: Gal3S(b1-4)Glc
# Outline: as §1
# Gal3S(b1-4)GlcNAc = target: Gal3S(b1-4)GlcNAc
# Outline: as §1
# Gal6S(b1-3)GlcNAc = target: Gal6S(b1-3)GlcNAc
# Outline: as §1
# Gal6S(b1-4)Glc6S = target: Gal6S(b1-4)Glc6S
# Outline: as §1
# Gal6S(b1-4)GlcNAc6S = target: Gal6S(b1-4)GlcNAc6S
# Outline: as §1
# [16] = target: GalNAc(b1-3)Gal(a1-4)Gal(b1-4)GlcNAc
# Outline: as §1
# [17] = target: GalNAc3S(b1-4)[Fuc(a1-3)]GlcNAc
# Outline: as §1
# Glc(b1-6)Glc = target: Glc(b1-6)Glc
# Outline: as §1
# [18] = target: GlcNAc(a1-4)Gal(b1-4)GlcNAc(b1-3)Gal(b1-4)GlcNAc(b1-3)Gal(b1-4)GlcNAc
# Outline: as §1
# [19] = target: GlcNAc(b1-2)Gal(b1-3)GalNAc
# Outline: as §1
# [20] = target: GlcNAc(b1-2)Man(a1-3)[GlcNAc(b1-4)][GlcNAc(b1-2)Man(a1-6)]Man(b1-4)GlcNAc(b1-4)[Fuc(a1-6)]GlcNAc
# Outline: as §1
# [21] = target: GlcNAc(b1-3)Gal(b1-3)GalNAc
# Outline: as §1
# [22] = target: GlcNAc(b1-3)Gal(b1-4)GlcNAc(b1-2)[GlcNAc(b1-3)Gal(b1-4)GlcNAc(b1-6)]Man(a1-6)[GlcNAc(b1-3)Gal(b1-4)GlcNAc(b1-2)Man(a1-3)]Man(b1-4)GlcNAc(b1-4)GlcNAc
# Outline: as §1
# [23] = target: GlcNAc(b1-3)Gal(b1-4)GlcNAc(b1-6)[GlcNAc(b1-3)Gal(b1-3)]GalNAc
# Outline: as §1
# [24] = target: GlcNAc(b1-3)[GlcNAc(b1-4)][GlcNAc(b1-6)]GlcNAc
# Outline: as §1
# Kdn(a2-3)Gal(b1-4)GlcNAc = target: Kdn(a2-3)Gal(b1-4)GlcNAc
# Outline: as §1
# [25] = target: Man(a1-2)Man(a1-2)Man(a1-3)[Man(a1-2)Man(a1-6)[Man(a1-3)]Man(a1-6)]Man(b1-4)GlcNAc(b1-4)GlcNAc
# Outline: as §1
# Man(a1-3)[Man(a1-6)]Man = target: Man(a1-3)[Man(a1-6)]Man
# Outline: as §1
# [26] = target: Neu5Ac(a2-3)Gal(b1-3)GlcNAc(b1-2)Man(a1-3)[Neu5Ac(a2-3)Gal(b1-3)GlcNAc(b1-2)Man(a1-6)]Man(b1-4)GlcNAc(b1-4)GlcNAc
# Outline: as §1
# [27] = target: Neu5Ac(a2-3)Gal(b1-3)GlcNAc(b1-2)[Neu5Ac(a2-3)Gal(b1-3)GlcNAc(b1-4)]Man(a1-6)[Neu5Ac(a2-3)Gal(b1-3)GlcNAc(b1-2)Man(a1-3)]Man(b1-4)GlcNAc(b1-4)GlcNAc
# Outline: as §1
# [28] = target: Neu5Ac(a2-3)Gal(b1-4)GlcNAc(b1-3)Gal(b1-4)GlcNAc(b1-3)Gal(b1-4)GlcNAc(b1-2)Man(a1-3)[Neu5Ac(a2-3)Gal(b1-4)GlcNAc(b1-3)Gal(b1-4)GlcNAc(b1-3)Gal(b1-4)GlcNAc(b1-2)Man(a1-6)]GalNAc
# Outline: as §1
# [29] = target: Neu5Ac(a2-3)Gal(b1-4)[Fuc(a1-3)]GlcNAc(b1-6)[Gal(b1-3)]GalNAc
# Outline: as §1
# [30] = target: Neu5Ac(a2-3)Gal(b1-4)[Fuc(a1-3)]GlcNAc6S
# Outline: as §1
# Neu5Ac(a2-8)Neu5Ac = target: Neu5Ac(a2-8)Neu5Ac
# Outline: as §1
# [31] = target: Neu5Gc(a2-3)Gal(b1-4)GlcNAc
# Outline: as §1
# [32] = target: Neu5Gc(a2-8)Neu5Gc(a2-3)Gal(b1-4)GlcNAc
# Outline: as §1
# [33] = target: Neu5Gc(a2-8)Neu5Gc(a2-6)Gal(b1-4)GlcNAc
# Outline: as §1
binder,measurement,setting,value
B1,glycan array binding signal (z-score),[1],-0.446
same,glycan array binding signal (z-score),[2],-0.361
same,glycan array binding signal (z-score),[3],-0.446
same,glycan array binding signal (z-score),[4],-0.092
same,glycan array binding signal (z-score),[5],-0.127
same,glycan array binding signal (z-score),[6],-0.403
same,glycan array binding signal (z-score),[7],1.8
same,glycan array binding signal (z-score),[8],1.85
same,glycan array binding signal (z-score),Gal(b1-3)Gal(b1-4)GlcNAc,0.625
same,glycan array binding signal (z-score),[9],2.64
same,glycan array binding signal (z-score),Gal(b1-3)GlcNAc(b1-2)Man,0.38
same,glycan array binding signal (z-score),[10],2.5
same,glycan array binding signal (z-score),[11],-0.269
same,glycan array binding signal (z-score),[12],-0.041
same,glycan array binding signal (z-score),[13],2.71
same,glycan array binding signal (z-score),[14],5.02
same,glycan array binding signal (z-score),[15],5.53
same,glycan array binding signal (z-score),Gal3S(b1-4)Glc,-0.053
same,glycan array binding signal (z-score),Gal3S(b1-4)GlcNAc,-0.488
same,glycan array binding signal (z-score),Gal6S(b1-3)GlcNAc,2.78
same,glycan array binding signal (z-score),Gal6S(b1-4)Glc6S,4.58
same,glycan array binding signal (z-score),Gal6S(b1-4)GlcNAc6S,10.6
same,glycan array binding signal (z-score),[16],0.652
same,glycan array binding signal (z-score),[17],-0.141
same,glycan array binding signal (z-score),Glc(b1-6)Glc,-0.464
same,glycan array binding signal (z-score),[18],-0.452
same,glycan array binding signal (z-score),[19],-0.411
same,glycan array binding signal (z-score),[20],-0.557
same,glycan array binding signal (z-score),[21],-0.444
same,glycan array binding signal (z-score),[22],0.605
same,glycan array binding signal (z-score),[23],-0.188
same,glycan array binding signal (z-score),[24],-0.536
same,glycan array binding signal (z-score),Kdn(a2-3)Gal(b1-4)GlcNAc,-0.317
same,glycan array binding signal (z-score),[25],-0.285
same,glycan array binding signal (z-score),Man(a1-3)[Man(a1-6)]Man,-0.303
same,glycan array binding signal (z-score),[26],0.415
same,glycan array binding signal (z-score),[27],-0.226
same,glycan array binding signal (z-score),[28],2.56
same,glycan array binding signal (z-score),[29],1.87
same,glycan array binding signal (z-score),[30],-0.461
same,glycan array binding signal (z-score),Neu5Ac(a2-8)Neu5Ac,-0.571
same,glycan array binding signal (z-score),[31],-0.437
same,glycan array binding signal (z-score),[32],-0.346
same,glycan array binding signal (z-score),[33],-0.395
